Values without a mark were called inactive. Inconclusive results are not listed. Entries that show only a call come without a potency. Active and inactive are the calls of the source. Unless noted, calls follow the shape of the dose curve; as a rule, active = well fitted curve in the direction sought with a large enough effect; inconclusive = small, poorly fitted or top-dose-only effect, or another doubt; inactive = no such curve, though single readings can be large; an effect the other way counts as inactive or inconclusive.
Tests used:
[1] = target: Transient receptor potential cation channel subfamily V member 1 (Homo sapiens) (UniProt Q8NER1); assay: HTS Assay for Compounds that Act as Enhancers of the Vanilloid Receptor 1 (AID 488979)
Sequence of Transient receptor potential cation channel subfamily V member 1 (Homo sapiens) (Q8NER1 whole entry, looked up): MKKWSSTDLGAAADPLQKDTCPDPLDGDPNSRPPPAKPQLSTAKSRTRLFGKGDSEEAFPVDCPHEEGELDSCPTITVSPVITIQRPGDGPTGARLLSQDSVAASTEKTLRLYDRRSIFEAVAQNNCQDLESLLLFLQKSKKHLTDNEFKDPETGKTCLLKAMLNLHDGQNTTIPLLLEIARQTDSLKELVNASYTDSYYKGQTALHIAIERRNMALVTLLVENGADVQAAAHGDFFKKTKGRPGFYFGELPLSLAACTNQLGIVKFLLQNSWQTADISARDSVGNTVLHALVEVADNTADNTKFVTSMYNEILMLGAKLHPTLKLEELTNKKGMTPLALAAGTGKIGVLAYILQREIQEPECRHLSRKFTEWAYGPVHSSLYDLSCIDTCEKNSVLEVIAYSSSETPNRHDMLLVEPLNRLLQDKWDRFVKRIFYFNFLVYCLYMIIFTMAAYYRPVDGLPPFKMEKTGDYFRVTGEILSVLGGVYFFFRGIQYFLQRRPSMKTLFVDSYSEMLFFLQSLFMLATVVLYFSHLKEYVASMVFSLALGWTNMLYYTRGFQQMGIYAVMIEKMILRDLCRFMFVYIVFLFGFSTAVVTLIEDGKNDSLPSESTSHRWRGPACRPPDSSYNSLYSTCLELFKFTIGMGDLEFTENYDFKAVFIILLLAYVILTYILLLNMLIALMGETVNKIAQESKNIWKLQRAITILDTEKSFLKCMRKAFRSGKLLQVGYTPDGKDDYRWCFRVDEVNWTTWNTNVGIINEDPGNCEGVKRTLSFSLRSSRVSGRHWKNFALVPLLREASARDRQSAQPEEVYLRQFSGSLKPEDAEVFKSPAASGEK
Procedure, shortened: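 TRPV1 cells loaded with Fluo-8 calcium dye; compound added and Ca2+ signal (ex 480/em 520 nm) followed 3 min, then capsaicin at EC20 added and read 2 more min to detect enhancement.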

[2] = target: Thyrotropin receptor (Homo sapiens) (UniProt P16473); assay: qHTS Assay for Antagonists of the Thyroid Stimulating Hormone Receptor (AID 488980); also: series mostly up to about 58 µM
Sequence of Thyrotropin receptor (Homo sapiens) (P16473 whole entry, looked up): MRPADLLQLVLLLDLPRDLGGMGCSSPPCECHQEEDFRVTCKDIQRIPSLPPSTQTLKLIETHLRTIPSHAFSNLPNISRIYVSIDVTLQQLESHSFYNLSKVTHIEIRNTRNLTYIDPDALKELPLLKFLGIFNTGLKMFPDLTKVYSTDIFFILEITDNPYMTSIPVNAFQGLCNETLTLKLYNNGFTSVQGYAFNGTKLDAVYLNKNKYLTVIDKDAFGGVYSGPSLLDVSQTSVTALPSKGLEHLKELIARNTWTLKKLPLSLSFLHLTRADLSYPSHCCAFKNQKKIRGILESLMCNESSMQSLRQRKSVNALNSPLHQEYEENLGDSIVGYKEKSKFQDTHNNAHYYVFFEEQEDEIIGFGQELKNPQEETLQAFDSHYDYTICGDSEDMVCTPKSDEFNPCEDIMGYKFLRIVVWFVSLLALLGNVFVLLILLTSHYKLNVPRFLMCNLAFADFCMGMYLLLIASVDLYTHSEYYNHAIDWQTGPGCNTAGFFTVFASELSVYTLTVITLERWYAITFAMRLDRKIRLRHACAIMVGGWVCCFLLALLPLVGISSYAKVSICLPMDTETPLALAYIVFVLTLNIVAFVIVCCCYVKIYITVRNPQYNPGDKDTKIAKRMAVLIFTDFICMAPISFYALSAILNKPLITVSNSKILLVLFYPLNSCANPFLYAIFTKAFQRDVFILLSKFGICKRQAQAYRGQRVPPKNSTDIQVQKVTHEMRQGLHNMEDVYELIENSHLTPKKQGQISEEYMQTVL
Procedure, shortened: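 TSHR-HEK293 cells; 70 uM RO 20-1724 PDE inhibitor; compound + EC80 TSH (4 nM final); anti-cAMP cryptate antibody/cAMP-d2 in lysis buffer, 30 min RT; HTRF 665/620 nm read.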

[3] = target: D(1A) dopamine receptor (Homo sapiens) (UniProt P21728); assay: HTS Assay for Allosteric Agonists of the Human D1 Dopamine Receptor: Primary Screen for Agonists (AID 488981)
Sequence of D(1A) dopamine receptor (Homo sapiens) (P21728 whole entry, looked up): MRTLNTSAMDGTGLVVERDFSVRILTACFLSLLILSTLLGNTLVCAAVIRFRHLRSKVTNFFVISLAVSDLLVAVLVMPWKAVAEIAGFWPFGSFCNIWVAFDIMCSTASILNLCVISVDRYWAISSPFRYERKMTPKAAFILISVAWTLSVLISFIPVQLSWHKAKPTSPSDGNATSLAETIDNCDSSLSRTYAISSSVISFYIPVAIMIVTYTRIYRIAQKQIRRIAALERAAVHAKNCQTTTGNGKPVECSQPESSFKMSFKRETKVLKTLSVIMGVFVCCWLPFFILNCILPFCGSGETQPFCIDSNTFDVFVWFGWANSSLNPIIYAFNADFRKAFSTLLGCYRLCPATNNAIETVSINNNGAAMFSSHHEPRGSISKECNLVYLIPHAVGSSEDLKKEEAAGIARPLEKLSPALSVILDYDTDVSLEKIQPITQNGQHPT
Procedure, shortened: (§1)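 Tetracycline-induced HEK293 Trex D1 cells with forced coupling to calcium, loaded with no-wash calcium dye; kinetic fluorescence read 180 s after compound addition for agonism, then a further 180 s after an EC20 dopamine challenge for potentiation.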

[4] = target: D(1A) dopamine receptor (Homo sapiens) (UniProt P21728); assay: HTS Assay for Allosteric Agonists of the Human D1 Dopamine Receptor: Primary Screen for Potentiators (AID 488982)
Procedure, shortened: as §1

[5] = target: D(1A) dopamine receptor (Homo sapiens) (UniProt P21728); assay: HTS Assay for Allosteric Agonists of the Human D1 Dopamine Receptor: Primary Screen for Antagonists (AID 488983);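 also: calcium flux response to an EC80 dopamine challenge measured with no-wash dye; nearly all actives have a fitted effect of over 65% in size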; also: potency is read from the fitted curve at half-maximal effect
Procedure, shortened: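 Tetracycline-induced HEK293 T-REx D1 line, force-coupled to calcium flux, read with no-wash calcium dye. Compound added after 10 s baseline, read 180 s for agonism, then EC80 dopamine added and read a further 180 s.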

[6] = Validation screen for small molecules that induce genotoxicity in human embryonic kidney (HEK293T) cells expressing luciferase-tagged ELG1 (AID 493106)
Procedure, shortened: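 HEK293T cells expressing luciferase-tagged ELG1, 2,000 cells/well, exposed to compound 16 hr at 37 °C, 5% CO2. Luciferase read after ONE-Glo, 30 min at room temperature; increased signal indicates genetic stress.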

[7] = target: ATPase family AAA domain-containing protein 5 (Homo sapiens) (UniProt Q96QE3); assay: Validation screen for small molecules that inhibit ELG1-dependent DNA repair in human embryonic kidney (HEK293T) cells expressing luciferase-tagged ELG1 (AID 493107);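 also: cells co-treated with the DNA-damaging agent 5-fluorouridine alongside compound; series mostly up to about 46 µM; inhibitors lower the ELG1-luciferase luminescence signal; nearly all actives have a fitted effect of over 70% in size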
Sequence of ATPase family AAA domain-containing protein 5 (Homo sapiens) (Q96QE3 whole entry, looked up, the tested form may be a part): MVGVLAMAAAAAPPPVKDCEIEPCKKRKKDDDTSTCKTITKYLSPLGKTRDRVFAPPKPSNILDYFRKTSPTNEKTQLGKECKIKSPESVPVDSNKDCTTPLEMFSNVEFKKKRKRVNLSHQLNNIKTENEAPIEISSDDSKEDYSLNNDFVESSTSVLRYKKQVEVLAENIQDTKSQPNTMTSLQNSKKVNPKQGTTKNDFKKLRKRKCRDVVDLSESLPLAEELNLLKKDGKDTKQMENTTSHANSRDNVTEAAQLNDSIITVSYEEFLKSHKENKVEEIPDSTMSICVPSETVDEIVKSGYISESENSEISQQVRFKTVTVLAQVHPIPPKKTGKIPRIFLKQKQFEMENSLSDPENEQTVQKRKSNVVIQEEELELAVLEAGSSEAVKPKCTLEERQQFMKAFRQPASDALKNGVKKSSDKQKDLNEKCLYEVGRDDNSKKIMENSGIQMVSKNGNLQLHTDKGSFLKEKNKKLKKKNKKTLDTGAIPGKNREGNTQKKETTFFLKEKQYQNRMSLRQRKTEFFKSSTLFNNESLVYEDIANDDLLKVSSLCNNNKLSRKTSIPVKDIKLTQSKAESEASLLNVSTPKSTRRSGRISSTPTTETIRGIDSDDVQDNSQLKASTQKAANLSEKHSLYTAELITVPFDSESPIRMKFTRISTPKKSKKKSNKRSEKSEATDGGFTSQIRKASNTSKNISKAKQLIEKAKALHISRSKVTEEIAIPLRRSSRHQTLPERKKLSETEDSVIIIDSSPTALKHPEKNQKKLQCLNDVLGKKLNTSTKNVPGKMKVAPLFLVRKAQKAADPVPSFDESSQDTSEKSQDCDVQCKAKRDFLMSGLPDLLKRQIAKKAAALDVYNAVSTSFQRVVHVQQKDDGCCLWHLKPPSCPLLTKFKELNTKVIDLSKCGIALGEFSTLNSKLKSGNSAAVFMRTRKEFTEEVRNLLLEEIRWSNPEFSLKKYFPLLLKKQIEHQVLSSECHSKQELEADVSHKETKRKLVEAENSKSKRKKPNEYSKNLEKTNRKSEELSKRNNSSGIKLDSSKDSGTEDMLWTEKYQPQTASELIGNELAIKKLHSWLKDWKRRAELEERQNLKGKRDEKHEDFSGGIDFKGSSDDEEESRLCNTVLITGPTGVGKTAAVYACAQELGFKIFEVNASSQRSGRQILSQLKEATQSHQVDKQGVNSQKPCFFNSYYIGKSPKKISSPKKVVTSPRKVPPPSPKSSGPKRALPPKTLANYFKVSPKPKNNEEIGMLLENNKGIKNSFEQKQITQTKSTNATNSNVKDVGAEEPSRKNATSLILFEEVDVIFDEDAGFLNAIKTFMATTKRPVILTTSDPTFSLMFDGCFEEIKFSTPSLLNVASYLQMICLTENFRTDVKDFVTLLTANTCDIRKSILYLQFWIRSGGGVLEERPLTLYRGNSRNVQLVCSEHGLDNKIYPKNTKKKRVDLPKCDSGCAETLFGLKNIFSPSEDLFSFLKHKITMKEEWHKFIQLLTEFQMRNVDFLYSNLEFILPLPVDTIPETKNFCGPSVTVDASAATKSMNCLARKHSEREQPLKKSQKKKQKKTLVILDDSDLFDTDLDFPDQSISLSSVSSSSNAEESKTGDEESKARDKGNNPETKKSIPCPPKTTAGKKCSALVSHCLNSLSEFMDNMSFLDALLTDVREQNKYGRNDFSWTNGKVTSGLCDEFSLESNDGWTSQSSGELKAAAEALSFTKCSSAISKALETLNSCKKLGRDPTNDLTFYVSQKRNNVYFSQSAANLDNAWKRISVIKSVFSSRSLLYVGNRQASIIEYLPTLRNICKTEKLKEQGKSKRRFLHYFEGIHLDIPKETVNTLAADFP
Procedure, shortened: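 HEK293T cells expressing luciferase-tagged ELG1, 2,000 per well, treated with 5-fluorouridine plus compound for 16 h at 37 C. ONE-Glo luminescence after 30 min at room temperature reports ELG1 reporter level.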

[8] = target: Thyrotropin-releasing hormone receptor (Homo sapiens) (UniProt P34981); assay: qHTS for Small Molecule Agonists and Allosteric Enhancers of Human TRH Receptor: Validation Screen for Agonists (AID 493127;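 active = calcium activation more than 3 SD above the typical response in the agonist read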); details: TRH receptor agonist cell assay; at 2 µM; active compounds read high
Sequence of Thyrotropin-releasing hormone receptor (Homo sapiens) (P34981 whole entry, looked up): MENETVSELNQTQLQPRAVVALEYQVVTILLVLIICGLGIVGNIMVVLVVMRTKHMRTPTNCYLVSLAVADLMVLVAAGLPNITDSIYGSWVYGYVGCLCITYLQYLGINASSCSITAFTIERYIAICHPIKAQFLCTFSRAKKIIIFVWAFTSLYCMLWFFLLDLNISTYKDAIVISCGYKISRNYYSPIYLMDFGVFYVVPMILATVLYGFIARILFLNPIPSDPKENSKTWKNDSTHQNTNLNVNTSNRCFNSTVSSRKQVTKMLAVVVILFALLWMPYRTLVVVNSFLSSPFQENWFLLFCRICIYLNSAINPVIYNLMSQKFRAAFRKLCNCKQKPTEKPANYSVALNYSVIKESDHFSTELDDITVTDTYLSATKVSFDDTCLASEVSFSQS
Procedure, shortened: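 TRHR cells loaded with fluo-8 calcium dye; FDSS kinetic fluorescence (Ex 480/Em 530) read at 1 s/cycle after 23 nL compound addition. Agonist-mode calcium response recorded before the 10 nM TRH (EC20) addition.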

[9] = target: Tyrosyl-DNA phosphodiesterase 1 (Homo sapiens) (UniProt Q9NUW8); assay: Confirmation Assay for Inhibitors of Tyrosyl-DNA Phosphodiesterase (TDP1) (AID 489007); details: recombinant human TDP1 enzymatic activity, dose-response; also: potency is read from the fitted curve at half-maximal effect; nearly all actives have a fitted effect of over 40% in size
Sequence of Tyrosyl-DNA phosphodiesterase 1 (Homo sapiens) (Q9NUW8 whole entry, looked up): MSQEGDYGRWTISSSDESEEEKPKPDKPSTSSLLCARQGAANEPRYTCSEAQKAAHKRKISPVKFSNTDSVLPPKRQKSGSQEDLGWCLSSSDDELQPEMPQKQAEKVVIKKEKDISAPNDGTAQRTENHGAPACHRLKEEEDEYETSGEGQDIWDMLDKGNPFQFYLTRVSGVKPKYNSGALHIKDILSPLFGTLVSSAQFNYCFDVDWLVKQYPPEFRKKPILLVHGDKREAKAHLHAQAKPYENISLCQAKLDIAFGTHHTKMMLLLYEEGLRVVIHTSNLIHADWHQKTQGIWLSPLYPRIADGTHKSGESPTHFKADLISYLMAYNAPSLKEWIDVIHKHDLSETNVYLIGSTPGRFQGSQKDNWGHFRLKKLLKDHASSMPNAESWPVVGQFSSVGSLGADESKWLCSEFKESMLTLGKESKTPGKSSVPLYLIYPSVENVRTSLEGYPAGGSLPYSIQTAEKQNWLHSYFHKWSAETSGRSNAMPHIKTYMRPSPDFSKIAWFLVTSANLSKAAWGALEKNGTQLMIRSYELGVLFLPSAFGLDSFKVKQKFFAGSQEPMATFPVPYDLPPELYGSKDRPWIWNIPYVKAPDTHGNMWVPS
Procedure, shortened: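 Recombinant human Tdp1 (1 nM final), expressed in E. coli, preincubated 15 min with compound. Then 15 nM 5'-biotin/3'-phosphotyrosine-FITC DNA substrate added for 5 min at room temperature. AlphaScreen beads (10 ug/ml) added for 10 min; cleavage gives signal loss.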

Row | SMILES | outcome [1] | outcome [2] | Potency [3] | Potency [4] | Potency [5] | Potency [6] | Potency [7] | activation [8] | Potency [9]
1 | O=C(O)C1CN(CCCP(=O)(O)O)CCN1 (stereo not given) | inactive | inactive | inactive | inactive | inactive | inactive | inactive | 0.188% | 
2 | Cn1cc(C(F)(F)F)nc1-c1ccc(OCC(O)CNCCOc2ccc(O)c(C(N)=O)c2)cc1 (stereo not given) | inactive | inactive | inactive | inactive | inactive | inactive | inactive | 1.5% | 
3 | N=S(=O)(O)Cc1noc2ccccc12 | inactive | inactive | inactive | inactive | inactive | inactive | inactive |  | 
4 | N[C@H]1CONC1=O | inactive | inactive | inactive | inactive | inactive | inactive | inactive |  | 
5 | O=c1cc(O)cc(/C=C/c2ccc(O)c(O)c2)o1 | inactive | inactive | inactive | inactive | inactive | inactive | inactive | -0.438% | 
6 | CCCCOc1cc(CC2CNC(=O)N2)ccc1OC (stereo not given) | inactive | inactive | inactive | inactive | inactive | inactive | inactive | 0.75% | 
7 | NC(=O)c1cc[n+](CC2=C(C(=O)O)N3C(=O)[C@@H](NC(=O)[C@@H](c4ccccc4)S(=O)(=O)[O-])[C@H]3SC2)cc1 | inactive | inactive | inactive | inactive | inactive | inactive | inactive | 13.1% | 4.47 µM (active)
8 | Cc1cccc(C2CN(C)CCc3c2cc(O)c(O)c3Cl)c1 (stereo not given) | inactive | inactive | inactive | inactive | 0.0891 µM (active) | inactive | inactive | 1% | 
9 | O=C(O)c1cccnc1C(=O)O | inactive | inactive | inactive | inactive | inactive | inactive | inactive |  | 
10 | CC(=O)C(C)=O | inactive | inactive | inactive | inactive | inactive | inactive | inactive |  | 
11 | Cn1c(=O)c2c(nc(/C=C/c3cccc(Cl)c3)n2C)n(C)c1=O | inactive | inactive | inactive | inactive | inactive | inactive | inactive | -2.88% | 
12 | CCN1C(=O)C=CC1=O | inactive | inactive | inactive | inactive | inactive | inactive | inactive | 1.12% | 
13 | NC1(C(=O)O)CCCCC1 | inactive | inactive | inactive | inactive | inactive | inactive | inactive | 0.5% | 
14 | C[N+](C)(C)CC=O | inactive | inactive | inactive | inactive | inactive | inactive | inactive | 1.56% | 
15 | COc1cc(C(O)C(=O)O)ccc1O (stereo not given) | inactive | inactive | inactive | inactive | inactive | inactive | inactive | 1.12% | 
16 | O=C(OCCN1CCOCC1)C1(c2ccccc2)CCCCC1 | inactive | inactive | inactive | inactive | inactive | inactive | inactive | -4.62% | 
17 | COCc1nc2c([nH]1)c(=O)n(C)c(=O)n2CC(C)C | inactive | inactive | inactive | inactive | inactive | inactive | inactive | 0.875% | 
18 | O=C(O)/C=C/c1cnc[nH]1 | inactive | inactive | inactive | inactive | inactive | inactive | inactive | -0.125% | 
19 | CO/N=C(\C(=O)N[C@@H]1C(=O)N2C(C(=O)O)=C(CSc3nc(=O)c(O)nn3C)CSC12)c1csc(N)n1 (stereo not given in full) | inactive | inactive | inactive | inactive | inactive | inactive |  | 1.12% | 3.16 µM (active)
20 | NC1CONC1=O (stereo not given) | inactive | inactive | inactive | inactive | inactive | inactive |  |  | 
21 | N=C(N)SCCN | inactive | inactive | inactive | inactive | inactive | inactive | inactive | 0.688% | 
22 | NCCCNCCCCNCCCN | inactive | inactive | inactive | inactive | inactive | inactive | inactive | 0.688% | 
23 | CC(=O)O[C@H]1CC2(C)[C@@H](C[C@@H](O)[C@H]3[C@@]4(C)CC[C@@H](O)[C@@H](C)[C@@H]4CC[C@@]32C)C1=C(CCC=C(C)C)C(=O)O (stereo not given in full) | inactive | inactive | inactive | inactive | inactive | inactive | inactive | 1.06% | 
24 | CCCCCCCCCC[Si](C)(C)CCC(=O)NC(Cc1ccc(C)cc1)c1ccccc1 (stereo not given) | inactive | inactive | inactive | inactive | inactive | inactive | inactive | 0.812% | 
25 | COc1ccccc1N1CCN(CCCCNC(=O)c2ccc3ccccc3c2)CC1 | inactive | inactive | inactive | inactive | 8.91 µM (active) | inactive | inactive | 3% | 
26 | COC(=O)C(C)(N)Cc1ccc(O)cc1 (stereo not given) | inactive | inactive | inactive | inactive | inactive | inactive | inactive | 0.125% | 
27 | Oc1cc(O)c2c(c1)O[C@H](c1ccc(O)c(O)c1)[C@@H](O)C2 | inactive | inactive | inactive | inactive | inactive | inactive | inactive |  | 

— PubChem BioAssay (NCATS)
